Source: PubChem BioAssay (NCATS)
Inconclusive results are not listed. Activity calls are given as the source filed them. Calls follow the shape of the dose curve; as a rule, active = well fitted inhibition curve with a large enough effect; inconclusive = small, poorly fitted or top-dose-only effect; inactive = flat fitted curve, though single readings scatter.

Assays:
Experiment in all cases: qHTS profiling for inhibitors of Plasmodium falciparum proliferation (AID 504749); also: nearly all actives have a fitted effect of over 60% in size
Conditions in all cases: P. falciparum in erythrocytes, SYBR Green DNA, 72 h; series mostly up to 28.7 µM
7G8 = test system: 7G8
In short: (§1)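 SYBR Green fluorescence (ex 485 nm, em 535 nm) reports parasite DNA after 72 h compound exposure of infected red cells at 0.3% parasitemia, 2.5% hematocrit; signal normalized to 0.29 uM artemisinin and vehicle wells.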

AA1029 = test system: AA1029
In short: as §1

AS120 = test system: AS120
In short: as §1

ATS189 = test system: ATS189
In short: as §1

ATS95 = test system: ATS95
In short: as §1

C2A = test system: C2A
In short: as §1

CP185 = test system: CP185
In short: as §1

CP192 = test system: CP192
In short: as §1

CP194 = test system: CP194
In short: as §1

CP201 = test system: CP201
In short: as §1

CP203 = test system: CP203
In short: as §1

CP211 = test system: CP211
In short: as §1

CP215 = test system: CP215
In short: as §1

CP217 = test system: CP217
In short: as §1

CP237 = test system: CP237
In short: as §1

CP238 = test system: CP238
In short: as §1

CP247 = test system: CP247
In short: as §1

CP250 = test system: CP250
In short: as §1

CP252 = test system: CP252
In short: as §1

CP191 = test system: CP191
In short: as §1

Measured: Potency
Potency is read from the fitted curve at half-maximal effect.

FC(F)(F)c1cccc(C2=CCN(CCc3ccc4ccccc4c3)CC2)c1
not listed: CP191
inactive: all other assays above

Cc1ccc(-c2nc3ccc(C)cn3c2CC(=O)N(C)C)cc1
not listed: CP203 | CP191
inactive: all other assays above

CC(C)(N)Cc1ccc(Cl)cc1
active: CP237 8.91 µM
not listed: 7G8 | AA1029 | ATS189 | ATS95 | CP194 | CP203
inactive: all other assays above

CCCN1CCC[C@@H]2Cc3[nH]ncc3C[C@H]21
inactive: CP192 | CP194 | CP201 | CP211 | CP215

O=c1[nH]c2ccccc2n1CCCN1CCC(n2c(=O)[nH]c3cc(Cl)ccc32)CC1
active: 7G8 1.41 µM | AS120 5.01 µM | C2A 11.2 µM | CP191 3.98 µM | CP237 7.94 µM
inactive: CP201

CC(C)(C)CC(C)(C)c1ccc(O)cc1
active: 7G8 12.6 µM | CP247 11.2 µM
not listed: AS120
inactive: all other assays above

CC(CCc1ccccc1)NC(C)C(O)c1ccc(O)cc1 (centres undefined)
active: CP237 5.62 µM
inactive: CP185 | CP191 | CP192 | CP217 | CP250 | CP252

Clc1cccc(N2CCNCC2)c1
not listed: 7G8 | CP194 | CP211 | CP237
inactive: all other assays above
